The text below walks through data of PubChem BioAssay (NCATS).

Inconclusive results are not listed. Entries that show only a call come without a potency. Activity calls are given as the source filed them. Calls come from the whole dose curve; as a rule, active = well fitted inhibition curve with a large enough effect; inconclusive = small, poorly fitted or top-dose-only effect; inactive = flat fitted curve, though single readings scatter.

In the experiment the test system is CRL-7250. Kind of experiment: qHTS assay to identify novel small-molecules to repurpose for Merkel cell carcinoma treatment (AID 1296009). Note: nearly all actives have a fitted effect of over 60% in size. The settings on record: MCC and control cell lines, CellTiter-Glo viability, 72 h; series mostly up to 92 µM. An outline of the steps: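 qHTS format: cells treated with library compounds in DMSO across 8 (NPC) or 11 (MIPE) concentrations. Readout after 72 hr at 37 degree celsius was CellTiter-Glo luminescence.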
Background: qHTS replaces the single test concentration by a dilution series.
As for `C/C=C(\C)C(=O)O[C@H]1[C@@H](O[C@]2(COC(=O)CC(C)C)O[C@H](COC(=O)C(C)C)[C@@H](OC(C)=O)[C@@H]2O)O[C@H](COC(C)=O)[C@@H](O)[C@@H]1O`, the Potency result is “inactive”.

For `CC1=CC(=O)CC(C)(C)C1CCC(C)O[C@@H]1O[C@H](CO)[C@@H](O)[C@H](O)[C@H]1O` (stereo not given in full), the Potency entry is “inactive”.

On to `O=C(O[C@@H]1O[C@H](CO)[C@@H](O)[C@H](O)[C@H]1O)c1ccccc1`, for which the Potency entry is “inactive”.

As for `COc1cc2c(cc1O)CC(O)(CO)C(CO)C2c1ccc(OC2OC(CO)C(O)C(O)C2O)c(OC)c1` (stereo not given), the Potency result was “inactive”.

As for `CC(C)C[C@H](CC(=O)NO)C(=O)N[C@H](C(=O)N[C@@H](C)C(=O)NCCN)C(C)(C)C`, the outcome is “inactive [at 9.27 µM]”.

With `CC1(CO)CC(O)C2(C)CCC3(C)C(=CCC4C5(C=O)CCC(OC6OC(C(=O)O)C(O)C(O)C6OC6OC(C(=O)O)C(O)C(O)C6O)C(C)(C)C5CCC43C)C2C1` (stereo not given), the outcome is “inactive [at 9.27 µM]”.

`Cc1ccc(Nc2nnc(-c3ccc([N+](=O)[O-])cc3)o2)cc1Cl`: the Potency result was “inactive”.

On to `CC(C)(C)OC(=O)c1ncn2c1C(C)(C)Nc1ccccc1-2`, for which the Potency entry was “inactive”.

In the case of `CC1(C)CC[C@]2(C(=O)O)CC[C@]3(C)C(=CCC4[C@@]5(C)CC[C@H](O[C@H]6O[C@H](C(=O)O)[C@@H](O)[C@H](O[C@@H]7O[C@H](CO)[C@H](O)[C@H](O)[C@H]7O)[C@H]6O)C(C)(C)C5CC[C@]43C)[C@@H]2C1` (stereo not given in full), the outcome was “inactive [at 9.27 µM]”.

On to `CC1=C2C(=O)C=C(CO[C@@H]3O[C@H](CO)[C@@H](O)[C@H](O)[C@H]3O)[C@@H]2[C@H]2OC(=O)[C@H](C)[C@@H]2[C@@H](O)C1`, for which the Potency entry was “inactive”.
